# Compounds with a hit are over-represented: about 2.3% of the library has one in this group of screens.
# Shn3 3UTR inh – reduces Shn3 3'UTR luciferase signal in osteoblasts; Clone20 osteoblast Shn3 3'UTR firefly luciferase, 24 h; inhibition, % at 12.5 µM; 360,000 compounds, 0.52% hits; AID 588674;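 active = mean inhibition of at least 75% with every replicate also reaching 75%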;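 also: 0% = median of neutral control wells and 100% = pilot-screen positive control compound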
# MITF TRPM1 inh – MITF TRPM1 promoter inhibition in SK-MEL-5 cells. SK-MEL-5 TRPM1 promoter luciferase, 24 h. inhibition, % at 12.5 µM. 330,000 compounds, 0.83% hits. AID 488899;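 active = mean inhibition across replicates of 60% or more, whatever share of single replicates reaches that level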
# 697 NFkB inh – lowers PMA/ionomycin-induced NF-kB signal in 697 B cells | 697 B-cell NF-kB luciferase reporter, 16 h | inhibition, % at 4 µM | 330,000 compounds, 0.33% hits; in the data active = inhibition above about 35%
# Gli-Sufu antag – antagonists of Gli-Sufu signaling. 340,000 compounds, 0.74% hits. Sufu-KO-LIGHT fibroblasts, Gli luciferase reporter luminescence. inhibition, % at 5 µM;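 active = inhibition above about 55%, limit read from the data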;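 also: 0% = DMSO-treated cells and 100% = wells with medium but no cells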
# EBV LMP1 NFkB – Epstein-Barr LMP1 NF-kappaB reporter inhibition; AID 504558; LMP1-induced NF-kappaB luciferase reporter cells, luminescence; inhibition, % at 12.5 µM; 350,000 compounds, 0.69% hits; in the data active = inhibition above about 41%;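 also: 0% = neutral control wells and 100% = reference inhibitor control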
# Jurkat NFkB inh – lowers PMA/ionomycin-induced NF-kB signal in Jurkat cells. PMA/ionomycin-induced NF-kB luciferase reporter, luminescence. inhibition, % at 4 µM. 330,000 compounds, 0.53% hits. AID 435003; in the data active = inhibition above about 50%
# 697 NFkB conf – inhibitors of the PMA/ionomycin-induced NF-kB reporter in 697 B cells, retest; shares compounds with 697 NFkB inh; 697 B-cell NF-kB luciferase, 16 h; inhibition, % at 4 µM; 2,000 compounds, 35% hits; AID 449746; in the data active = inhibition mostly above about 28%, no sharp cut-off; inactive = mostly below about 22%
# Starred values were filed as active, the others as inactive; i = inactive; . = no result given.
SMILES,Shn3 3UTR inh,MITF TRPM1 inh,697 NFkB inh,Gli-Sufu antag,EBV LMP1 NFkB,Jurkat NFkB inh,697 NFkB conf
CC(=O)Nc1ccc(S(=O)(=O)N2CCC(c3nc4ccc(C)cc4[nH]3)CC2)cc1,1,9,38*,6,6,13,15
Cc1cc(/C=C2\SC(=O)N(C)C2=O)c(C)n1-c1ccc(O)cc1,0,-9,-272,13,-75,-93,-102
CCn1cc(/C=C(\NC(=O)c2ccccc2OC)C(=O)N2CCOCC2)c2ccccc21,14,.,.,.,-11,.,.
CCOC(=O)c1sc(=S)n(-c2ccccc2)c1SC,7,-1,6,-1,-1,-1,.
Cc1ccccc1NC(=S)NNC(=O)c1cccnc1,6,10,-2,-2,2,13,.
C=C(C)[C@@H]1CCC2(C(=O)O)CC[C@]3(C)[C@H](CC[C@@H]4[C@@]5(C)CCC(=O)C(C)(C)[C@@H]5CC[C@]43C)[C@@H]12 (stereo partly drawn),-18,10,80*,-12,49*,3,61*
CCN(CC)C(=O)Oc1ccc2ccccc2c1Br,-26,-47,-302,-29,-14,-58,-253
Cc1cc(=O)[nH]c(N/N=C/c2c[nH]c3ccccc23)n1,-2,-7,36*,4,-12,4,7
CC(=O)Nc1ccc2[nH]c(C)c(CC=C(Cl)Cl)c(=O)c2c1,-7,8,42*,3,-6,-3,15
Cc1ccccc1N(C(=O)c1snc(C(N)=O)c1N)C(C(=O)NCc1ccccc1)c1ccc(O)cc1 (stereo not drawn),25,6,3,-2,-2,12,.
COc1ccc2c(c1OC)C(=O)N(c1ccc3c(c1)CCC3)C2=O,-17,-35,-58,-22,-9,-11,.
CCn1c(SCc2cccc(C)c2)nnc1-c1ccccc1,3,-16,0,-2,7,4,.
Cc1cc(C)cc(NC(=O)c2nnn(Cc3cc(C)ccc3C)c2N)c1,46,-13,38*,12,-2,-8,29*
CC1CCCC(C)N1C(=O)COC(=O)CSc1ccc(C(N)=O)cc1[N+](=O)[O-] (stereo not drawn),-10,-8,35*,2,6,6,-11
CCCOc1ccc(-c2cc3onc(-c4ccccc4)c3c(=O)n2C)cc1,-19,-37,-278,-38,-24,10,-370
O=C(CSCCO)Nc1ccc(C23CC4CC(CC(C4)C2)C3)cc1,-9,-46,57*,15,2,-43,66*
Cc1ccccc1C(=O)N1CCC(C(=O)N2CCN(Cc3ccc4c(c3)OCO4)CC2)CC1,8,2,2,-1,7,5,.
COc1ccc(-c2nsc3c(N4CCCC4)ncnc23)cc1,27,25,-458,-7,25,-77,-348
O=C(C[C@@H]1C/C=C\C[C@H](NC(=O)OCC2c3ccccc3-c3ccccc32)C(=O)OC[C@@H]2CCCN2C1=O)N[C@H](CO)Cc1ccccc1,-8,-1,8,1,4,2,.
c1ccc(CNc2ccc3ccccc3n2)nc1,-19,-4,-265,-90,-1,-130,-194
CC(C)NC(=O)c1ccc2c(=O)n(CC3CCCO3)c(=S)[nH]c2c1 (stereo not drawn),-6,4,36*,-1,1,0,0
COc1cc(C2CC(=O)c3c(ccc4ccccc34)N2)ccc1O (stereo not drawn),-28,7,-6,-9,-15,-3,.
CC1CCN(c2c(NCC3CCC(C(=O)NCc4ccc(F)cc4)CC3)c(=O)c2=O)CC1 (stereo not drawn),2,12,19,2,0,1,.
Cc1ccc(NC(=O)C2CCN(c3ncnc4sc(C)c(C)c34)CC2)cc1S(=O)(=O)N(C)C,34,13,-40,40,-5,1,.
CCSc1ncc(Cl)c(C(=O)Nc2sc3c(c2C(=O)NCc2cccnc2)CCCC3)n1,-6,-5,38*,10,-1,14,25*
SMILES,Shn3 3UTR inh,MITF TRPM1 inh,697 NFkB inh,Gli-Sufu antag,EBV LMP1 NFkB,Jurkat NFkB inh,697 NFkB conf
Cc1cc(OCC(=O)Nc2ccc(CCO)cc2)c2c(C)c(C)c(=O)oc2c1,-5,-8,36*,1,-1,0,40*
Cc1cc(OCC(=O)N(C)C2CCCCC2)ccc1Cl,-56,-40,-169,-72,-26,-118,.
O=C(COC(=O)c1ccc(Cl)c(S(=O)(=O)N2CCCC2)c1)NC1CCCCC1,-11,-1,19,3,0,16,.
CN1C(=O)NC(c2ccc(C(F)(F)F)cc2)C2=C1CC(C)(C)CC2=O (stereo not drawn),-12,-8,-12,1,-10,-19,.
Cc1cccc(-c2nc(CSc3nc4c(c(=O)[nH]3)CCC4)c(C)o2)c1,-4,9,39*,-3,22,24,21
CCN(CC)C(=O)c1ccc(S(=O)(=O)Cc2ccc(C)cc2)c([N+](=O)[O-])c1,15,-5,40*,2,7,7,39*
CC(=O)Nc1ccc(/C(C)=N/Nc2nc(Nc3ccccc3)nc(N3CCOCC3)n2)cc1,42,-85,53*,26,-64,-20,18
CCOc1ccc(N/C=C/C(=O)c2ccccc2)c([N+](=O)[O-])c1,22,6,-328,-67,20,-111,-326
COc1ccc2cc3cc(C(=O)Nc4cc(OC)c(OC)c(OC)c4)oc3nc2c1,29,32,37*,11,32,38,0
Cc1ccc2oc(-c3ccc(NC(=O)c4cccnc4)cc3)nc2c1,-54,-17,-395,-25,-18,-76,-369
Cc1ccnc(NC(=O)c2cccc(NC(=O)c3ccc(Cl)cc3)c2)c1,0,5,.,-28,-2,.,.
CC(=O)OC[C@H]1O[C@@H](O/N=C/[C@@H](C)[C@H](OCc2ccccc2)C(C)C)[C@H](OC(C)=O)[C@@H](OC(C)=O)[C@@H]1OC(C)=O,.,.,-1,.,.,-5,.
O=C1c2cccc3cccc(c23)C(=O)N1c1nccs1,10,-3,11,-2,-3,9,.
CN(C)/C=N/c1nccc(-c2cccs2)n1,3,8,25,.,8,0,.
CC(=O)N1CCN(CC(=O)Nc2ccccc2Sc2ccc(Cl)cc2)CC1,25,8,-6,25,-8,0,.
O=C(c1ccccc1F)N1CCN(C(=O)C(c2ccccc2)c2ccccc2)CC1,-14,-7,-2,21,-2,9,.
O=C(NC(Cc1c[nH]c2ccccc12)C(=O)Nc1ccc(F)c([N+](=O)[O-])c1)c1cccs1 (stereo not drawn),15,-8,i,3,50*,-44,-265
Cc1cc(C(=O)Cn2nnc3ccccc3c2=O)c(C)n1-c1ccccc1F,42,-2,i,-3,-1,-118,i
Cn1c(=O)cc(Nc2ccccc2)c2c(=O)n(-c3ccccc3)c(=O)n(-c3ccccc3)c21,.,-5,43*,12,-3,-7,32*
COC(=O)CCn1nnc(-c2cccs2)n1,10,-1,4,1,3,-2,.
O=C(CN1C(=O)NC2(CCCCCC2)C1=O)c1ccc2c(c1)OCCO2,-41,-40,-266,-60,-36,-110,-132
CC(=O)N=c1sccn1CC(=O)c1ccc([N+](=O)[O-])cc1,-5,23,36*,3,8,9,19

# Screening data as filed in PubChem BioAssay.
